PubChem BioAssay AID1345085 (National Center for Advancing Translational Sciences (NCATS), 2018)
Results filed as inconclusive are left out. Values without a mark were called inactive. Calls of active or inactive are those of the source. Calls follow the shape of the dose curve; as a rule, active = well fitted cell-killing curve with a large enough effect; inconclusive = small, poorly fitted or top-dose-only effect, or effect the other way; inactive = no such curve, though single readings can be large or run the other way.

test system: SW626; experiment: Confirmatory qHTS for gynecologic anti-cancer compounds from libraries of approved drugs and bioactive compounds; details: gynecologic cancer cell panel viability, ATPlite luminescence, 48 h; series mostly up to 57.6 µM; activity change, negative = viability loss: at the top concentration; also: nearly all actives have a fitted effect of over 55% in size
Summary of the method: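 IC50 values derive from an ATPlite ATP-content luminescence assay following 48 h treatment at 37 C. Each compound ran as an 11-concentration, threefold series (57.5 uM to 0.977 nM); HEK 293T served as control line for selectivity index.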
% is scaled to controls: 0 for no effect and ±100 for the full control effect; potency is read from the fitted curve at half-maximal effect.

Compound | activity change, negative = viability loss [%] | Potency
Nc1ncn([C@@H]2O[C@H](CO)[C@@H](O)[C@H]2O)c(=O)n1 | 0.885 | 
COC(=O)c1ccc2c(C(=Nc3ccc(N(C)C(=O)CN4CCN(C)CC4)cc3)c3ccccc3)c(O)[nH]c2c1 |  | 24.3 µM (active)
COc1cc(N2CCC(N(C)C)CC2)ccc1Nc1ncc(Cl)c(Nc2ccccc2P(C)(C)=O)n1 |  | 3.85 µM (active)
CN(c1nccc(=O)[nH]1)C1CCN(c2nc3ccccc3n2Cc2ccc(F)cc2)CC1 | 15.2 | 
NC(=O)c1cnc(-c2ccc(C3(N)CCC3)cc2)c(-c2ccccc2)c1 |  | 24.3 µM (active)
CC[C@@]1(O)C(=O)OCc2c1cc1n(c2=O)Cc2c-1nc1ccccc1c2/C=N/OC(C)(C)C |  | 0.217 µM (active)
Cc1cc(Nc2cc(N3CCN(C)CC3)nc(/C=C/c3ccccc3)n2)n[nH]1 |  | 21.7 µM (active)
CC(C)[C@@H](CS(=O)(=O)C(C)C)N1C(=O)[C@@](C)(CC(=O)O)C[C@H](c2cccc(Cl)c2)[C@H]1c1ccc(Cl)cc1 | 12.1 | 
COc1cc(N2CCC(N)CC2)ccc1Nc1ncc(Cl)c(-c2c[nH]c3ccccc23)n1 |  | 21.7 µM (active)
O=C(Nc1cccnc1)N1CCC(Cc2cccc(Oc3ccc(C(F)(F)F)cn3)c2)CC1 | -11.9 | 
CCN1CCN(Cc2ccc(-c3cc4c(NC(C)c5ccccc5)ncnc4[nH]3)cc2)CC1 (centres undefined) |  | 27.3 µM (active)
CNCc1ccc(-c2[nH]c3cc(F)cc4c3c2CCNC4=O)cc1 | -7.71 | 
O=C1Cc2cc(CCN3CCN(c4nsc5ccccc45)CC3)c(Cl)cc2N1 | -0.656 | 
O=c1[nH]c(=O)n([C@H]2C[C@H](O)[C@@H](CO)O2)cc1C(F)(F)F | -9.33 | 
